# Out of some 52,000 compounds screened, about 1,700 (3.3%) were called active. The sample holds actives, similar compounds and a random draw of the others, so the mix is not that of the screen. Rule as the data show it: active = survival mostly below about 52% (no sharp cut-off); inactive = mostly above about 56%.
# System: Wild type
# Experiment: S. aureus survival, RN4220 and DeltatarO strains – OD600, teichoic acid synthesis inhibitors, primary screen (AID 463173)
# Conditions: S. aureus RN4220 wild type/DeltatarO growth, OD600, 18 h, hits give low values, screened at 18.75 µg/mL (by protocol)
row,SMILES,survival
1,CC1CCCN(c2nc3nonc3nc2Nc2cccc(Cl)c2)C1 (centres undefined),0% (active)
2,COc1ccc(CNC(=O)Cn2c(=O)oc3cc(S(=O)(=O)N4CCCC4)ccc32)cc1,91% (inactive)
3,Cc1nc2nc(NCc3cccc(Cl)c3)[nH]n2c(=O)c1Cc1ccccc1,85% (inactive)
4,O=C(NCCc1ccccc1)c1cnn(-c2ccc(F)cc2)c1-n1cccc1,49% (inactive)
5,Cc1ccc(CCNc2nc3ccccc3c3nc(-c4ccccc4)nn23)cc1,73% (inactive)
6,COCCNC(=O)CCCn1c(SCC(=O)Nc2cccc(C)c2)nc2c(sc3ccccc32)c1=O,86% (inactive)
7,Cc1ccccc1CSc1cn(CCNC(=O)c2cccs2)c2ccccc12,79% (inactive)
8,CCOC(=O)c1cccc(NC(=O)N2CC(CC)Sc3ccccc32)c1 (centres undefined),84% (inactive)
9,Cc1cccc(-c2noc(-c3ccc(N4CCCC4)c([N+](=O)[O-])c3)n2)c1,81% (inactive)
10,Cc1cc(C)n(CCc2nc3c4ccccc4nc(SCc4ccc(F)cc4)n3n2)n1,85% (inactive)
11,CCOC(=O)c1noc2ncn(CC(=O)Nc3cc(Cl)ccc3OC)c(=O)c12,76% (inactive)
12,C=CCc1ccccc1OCc1nc2ccccc2n1CC,76% (inactive)
13,Cc1ccc(-c2c3c(=O)n(C)c(=O)n(C)c3c3n2-c2ccccc2NC3c2ccc(C)cc2O)cc1 (centres undefined),-8% (active)
14,COc1cc(NC(=O)CCc2c(C)n(C)c3cc(-c4ccccc4C)nn3c2=O)cc(OC)c1OC,130% (inactive)
15,CC1CCN(C(=O)Cn2c(=O)n(CC3CCC(C(=O)NC(C)C)CC3)c(=O)c3sccc32)CC1 (centres undefined),78% (inactive)
16,CCOC(=O)c1cnc2cc(C(F)(F)F)ccc2c1N1CCN(c2ccc(F)cc2)CC1,58% (inactive)
17,CC(C)Oc1ccc(CNC(=O)c2ccccc2NC(=O)c2nsc3ccccc23)cc1,124% (inactive)
18,Cc1cccc(N(CC(=O)NC(C)c2ccccc2)S(=O)(=O)c2ccccc2)c1C (centres undefined),79% (inactive)
19,COc1ccc(-n2ccnc2SCC(=O)Nc2ccc(F)cc2F)cc1,143% (inactive)
20,CCOC(=O)c1c(NC(=O)COc2ccc(OC)cc2)sc(C(=O)N(CC)CC)c1C,-8% (active)
21,CC(C)CN(CCCNC(=O)c1cc(=O)[nH]c2ccc(S(=O)(=O)N3CCCCCC3)cc12)CC(C)C,68% (inactive)
22,Cc1sc(-n2cccc2)c(C(C)NC(=O)Nc2ccccc2Cl)c1C (centres undefined),77% (inactive)
23,Cc1ccccc1-c1nc2scc(CCNC(=O)C(=O)Nc3ccc(F)cc3F)n2n1,-4% (active)
24,CCC1CCCCN1CCCNC(=O)CN1C(=O)c2cccnc2Oc2ccc(Cl)cc21 (centres undefined),65% (inactive)

# From PubChem BioAssay AID463173 (ICCB-Longwood Screening Facility, Harvard Medical School, 2010)
